Data: PubChem BioAssay (NCATS)
“And” between values parts separate entries of the source, which are not always exact repeats. Equal values may be shown once. Results filed as inconclusive are left out. The source made the active and inactive calls. Unless noted, calls follow the shape of the full dose curve.

Assays:
[1] = Validation of Assay for Modulators of Lamin A Splicing (AID 1459; active = well fitted curve in the direction sought with a large enough effect in the signal ratio; the % refers to the signal ratio;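 also: cells exposed to compound for two days before reading; 0% is about no effect; ratio rise marks activators and ratio drop marks inhibitors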)
Procedure, shortened: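 Dual-reporter HeLa S3 line (lamin A-EGFP minigene, DsRed2) treated with compounds 48 hrs, 0.5% DMSO final. Endpoint: EGFP/DsRed2 total intensity ratio from laser-scanning microplate cytometry.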

[2] = qHTS Assay for Lipid Storage Modulators (AID 1519); conditions: Drosophila S3 cells, BODIPY lipid droplet/cell ratio, laser cytometry, cells loaded with oleic acid; as to activity change, negative = inhibition: % is scaled to controls: 0 for no effect and ±100 for the full control effect
Procedure, shortened: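 Cells seeded at 5,000 per well were treated with compounds over a concentration series and loaded with oleic acid (400 uM, as added). Lipid droplet fluorescence (488 nm excitation, 500-530 nm channel) was read by laser-scanning cytometry and normalized to 20 uM Triacsin C.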

[3] = biological target: Alpha-galactosidase A (Homo sapiens) (UniProt P06280); test: Counterscreen for Glucocerebrosidase Inhibitors: qHTS Assay for Human alpha-Galactosidase at pH 4.5 (AID 992; active = well fitted curve in the direction sought with a large enough effect; inactive = no such curve, though single readings can be large or run the other way; also: 0% is about no effect)
Procedure, shortened: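 Quantitative HTS: compounds tested from 0.7 nM up to 77 uM against 2 nM enzyme with 80 uM 4-MU alpha-D-galactopyranoside. The 20 min room-temperature reaction is stopped with 1M NaOH/1M glycine, pH 10.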

[4] = measured here: cell count channel max response
[5] = measured here: lipid channel max response

Chain of Alpha-galactosidase A (Homo sapiens) (P06280 whole entry, looked up): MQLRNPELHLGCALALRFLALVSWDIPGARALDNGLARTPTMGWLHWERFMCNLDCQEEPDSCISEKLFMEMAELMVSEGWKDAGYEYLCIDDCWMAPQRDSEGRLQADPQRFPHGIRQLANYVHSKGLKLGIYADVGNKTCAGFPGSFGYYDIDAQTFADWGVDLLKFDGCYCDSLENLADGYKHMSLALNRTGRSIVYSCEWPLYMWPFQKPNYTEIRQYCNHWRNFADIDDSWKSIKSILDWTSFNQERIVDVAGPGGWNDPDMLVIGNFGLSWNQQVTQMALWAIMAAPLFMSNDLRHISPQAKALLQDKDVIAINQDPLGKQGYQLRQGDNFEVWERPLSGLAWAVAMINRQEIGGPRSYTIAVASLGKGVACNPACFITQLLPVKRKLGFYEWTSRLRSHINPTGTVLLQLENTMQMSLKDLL

SMILES | outcome [1] | activity change, negative = inhibition ([2]; at 57.5 µM (top of the series)) | max response [2, 4] | max response [2, 5] | outcome [3] | activity change, negative = inhibition ([2]; at 25.7 µM (top of the series))
CC[C@@H]1C(=O)OC[C@@H]1Cc1cncn1C | inactive | -0.176% (inactive) and -1.27% (inactive) | 23.8% and 24.9% | 22.1% and 21.9% | – | –
CS(=N)(=O)CC[C@H](N)C(=O)O (stereo partly drawn) | inactive | -1.65% (inactive) | 43.8% | 40.4% | – | –
O=C(O)[C@@H]1CCN1 | inactive | 1.64% (inactive) | -13.5% | -13.6% | – | –
NC(CCP(=O)(O)O)C(=O)O (stereo not drawn) | inactive | 2.25% (inactive) | 14.5% | 18.2% | – | –
Cn1cnc(CCN)c1 | inactive | 1.27% (inactive) | 34.2% | 35.2% | inactive | –
NC(=O)CN1CC(O)CC1=O (stereo not drawn) | inactive | 3.41% (inactive) | 18.3% | 20.4% | – | –
O=C(O)Cc1cnc[nH]1 | inactive | -0.977% (inactive) | 21.8% | 19% | inactive | –
Oc1ccc2c3c1O[C@H]1c4[nH]c5c(c4C[C@@]4(O)[C@@H](C2)N(CC2CC2)CC[C@]314)C[C@@]1(O)[C@H]2Cc3ccc(O)c4c3[C@@]1(CCN2CC1CC1)[C@H]5O4 | inactive | -0.289% (inactive) | -23.9% | -23.6% | – | –
C[N+]1(C)C2CCC1CC(OC(=O)C(CO)c1ccccc1)C2 (stereo not drawn) | inactive | -1.3% (inactive) | -18.3% | -18.4% | – | –
c1ccc2sc(C3(N4CCCCC4)CCCCC3)cc2c1 | inactive | -6.45% (inactive) and -1.27% (inactive) | -3.55% and -30.8% | 4.98% and -30.4% | inactive | –
C[N+](C)(C)CC(=O)O | inactive | – | – | – | – | –
CCCN(CCC)C1CCc2ccc(O)cc2C1 (stereo not drawn) | inactive | – | – | – | – | –
NCc1cc(=O)[nH]o1 | inactive | -0.672% (inactive) | 5.31% | 4.46% | inactive | –
O=C(Cc1ccc(Cl)c(Cl)c1)N1CCCCC1CN1CCCC1 (stereo not drawn) | inactive | 3.16% (inactive) | 16.5% | 19.9% | – | –
NC(CP(=O)(O)O)C(=O)O (stereo not drawn) | inactive | – | – | – | – | –
NC(=NCCC[C@H](N)C(=O)O)N[N+](=O)[O-] | inactive | 0.0348% (inactive) | -0.432% | 0.435% | inactive | –
Cc1nccc2c1[nH]c1ccccc12 | inactive | 2.54% (inactive) | 6.61% and 77.2% | 6.19% and 80.2% | inactive | 0.405% (inactive)
C[C@@H](N)Cc1cnc[nH]1 | inactive | 0.775% (inactive) | -2.18% | -3.82% | – | –
NCCc1c[nH]c2ccc(O)cc12 | inactive | 0.919% (inactive) | -5.09% and -12.1% | -6.32% and -9.72% | inactive | -0.711% (inactive)
COc1cc(C(O)CN)ccc1O (stereo not drawn) | inactive | – | – | – | – | –
CCCCc1ccc(C(=O)O)nc1 | inactive | 1.57% (inactive) | 0.85% and 4.91% | -1.53% and 6.42% | inactive | -2.75% (inactive)
